# Among all 52,000 compounds or so, about 4,300 (8.3%) were called active. Only a selection was taken, and actives are over-represented in it overall. Values without a mark were called inactive. No stated cut-off is given here; in the data, active means survival mostly below about 52% (no sharp cut-off); inactive means mostly above about 56%.
# Test system: DeltatarO mutant
# Assay: growth inhibition of S. aureus wild type versus tarO mutant, primary screen, teichoic acid synthesis inhibitors, RN4220, OD600 (AID 463173)
# Settings: OD600, 18 h, hits give low values, screened at 18.75 µg/mL (by protocol)
row,SMILES,survival
1,CCOC(=O)c1c(N)sc2c(OC)c(Br)ccc12,1% (active)
2,Cc1cc(Cl)ccc1NC(=O)Cn1nnc2sc(-c3ccccc3)cc2c1=O,106%
3,CCc1cccc(NC(=O)CSc2nnc(-c3cc4occc4n3C)n2-c2ccccc2C)c1,89%
4,COc1ccc(N(Cc2ccccc2)C(=O)c2nc(SC)ncc2Cl)cc1,99%
5,COc1ccc(C(=O)CN2CCC(N3CCCCC3)CC2)cc1,92%
6,Cc1nc2c(C(=O)NCCc3ccccc3)c[nH]n2c(=O)c1Cc1ccc(F)cc1Cl,-16% (active)
7,Cc1ccc2nc(N3CCN(c4ccccc4F)CC3)c3nnnn3c2c1,87%
8,Cc1ccc(-c2nc3ccccn3c2Nc2ccc3c(c2)OCCO3)o1,45%
9,Cn1c(C(=O)NCCc2ccccc2)cc2c(=O)n3ccccc3nc21,48% (active)
10,c1ccc2c(c1)[nH]c1c(N3CCOCC3)ncnc12,68%
11,O=C(Nc1nnc(S(=O)(=O)Nc2ccccc2)s1)c1ccccc1Cl,52%
12,Cc1sc2c(c1C)c(=O)n(CCc1ccccc1)c(=O)n2Cc1ccc(F)cc1,52%
13,COc1cccc(CNC(=O)c2cc(=O)[nH]c3ccc(S(=O)(=O)N4CCCC4)cc23)c1,60%
14,N#Cc1ccccc1NC(=O)CSc1nnc(N)s1,76%
15,Cc1ccc2c(c1)CC(C)N2S(=O)(=O)c1nnc(NC(=O)C(C)C)s1 (stereo unspecified),58%
16,CSc1ccc(CCNC(=O)CCCn2c(=O)c3cccn3c3ccccc32)cc1,42% (active)
17,Cc1cc(Sc2ccc(Cl)cc2)nc2ccccc12,45%
18,CCOC(=O)c1scc(-c2ccc(C)cc2)c1S(=O)(=O)N1CCN(c2ccccc2)CC1,73%
19,CCc1ccc(NC(=O)c2cc(S(=O)(=O)N3CCCCCC3)ccc2F)cc1,99%
20,COc1cccc(C(=O)Nc2ccc3nc(SCC(=O)N4CCc5ccccc54)sc3c2)c1,59%
21,CCc1ccc(NC(=O)N(Cc2c[nH]c3ccccc23)C2CCCCC2)cc1,84%
22,O=C(NCCc1ccc(Cl)cc1)c1cc(-c2ccc(Cl)cc2)n[nH]1,68%
23,O=C(c1ccccc1Cl)N(Cc1ccco1)Cc1cc2cc3c(cc2nc1Cl)OCO3,103%
24,Cc1ccc(NC(=O)Cn2c(=O)n(CCC(=O)NCc3ccc4c(c3)OCO4)c(=O)c3sccc32)c(C)c1,87% (active)
25,CCc1cccc(-n2c(C)nc3c(cnn3-c3ccc(C)c(C)c3)c2=O)c1,-1% (active)
26,Cc1ccc(N2CC(NC(=O)c3ccccc3C(F)(F)F)CC2=O)cc1C (stereo unspecified),55%

row,SMILES,survival
1,Nc1ccc2c(c1)OC1(CCCCC1)O2,55% (active)
2,Cc1ccc(CSc2oc(-c3ccco3)nc2S(=O)(=O)c2ccc(Br)cc2)cc1,56%
3,CCOc1ccc(C(=O)NCc2ccc3c(c2)CCN3C(=O)c2ccc(Cl)cc2)cc1,91%
4,O=C(C1CCN(c2ncnc3c2nc2n3CCCCC2)CC1)N1CCN(c2ccc(F)cc2)CC1,-1% (active)
5,CCOc1ccc(C2CC(=O)Nc3nc(SCc4ccccc4C)[nH]c(=O)c32)cc1OC (stereo unspecified),103%
6,O=C(Nc1nccs1)c1ccc(-c2ccc(Cl)cc2)o1,35% (active)
7,Cc1ccc(NS(=O)(=O)c2ccc3c(c2)n(C)c(=O)n3C)cc1C,67%
8,Cc1ccc(-c2cc(NC(=O)C(C)Oc3ccc(C)c(C)c3)on2)cc1 (stereo unspecified),93%
9,CCOc1ccc(S(=O)(=O)N(CC(=O)NCc2ccccc2OC)c2ccccc2)cc1,37% (active)
10,CCCn1c(=S)[nH]c2c1c(=O)[nH]c(=O)n2C,66%
11,Cc1ccc(C(=O)CSc2nc3cc(C(=O)NC4CCCC4)ccc3c(=O)n2CC2CCCO2)cc1 (stereo unspecified),101%
12,Cc1oc(C(=O)O)cc1CSC(C)C(=O)O (stereo unspecified),88%
13,Cc1ccc(-c2nc(CCNC(=O)C(=O)Nc3ccc(C)cc3C)cs2)cc1,66%
14,CC(C)(C)C(=O)CSc1nnc(-c2ccccc2)o1,85%
15,COc1cc(Cl)c(C)cc1NC(=O)Cn1ncc2c1-c1cc(C)ccc1OC2,58%
16,CC(C)c1ccc(-c2noc(SCC(=O)N3CCCCC3)n2)cc1,72%
17,CCOc1ccc(NC(=O)CC2C(=O)N(c3cccc(C)c3)C(=O)N2Cc2cccnc2)cc1 (stereo unspecified),55%
18,CCOC(=O)c1scc(-c2ccc(C)cc2)c1S(=O)(=O)Nc1cc(OC)ccc1OC,92%
19,Cc1cccc(-c2noc(CN(C(=O)c3ccc(C)c(C)c3)C(C)C)n2)c1,-3% (active)
20,CCC(CC)C(=O)Nc1cccc(-c2nc3ccccc3s2)c1,53%
21,COc1ccc(NC(=O)c2ccc3c(c2)sc2nc(-c4ccc(OC)cc4)cn23)cc1,61%
22,CC(C)C(=O)Nc1ccc2nc(SCC(=O)N3CCc4ccccc43)sc2c1,97%
23,Cc1cccc(CNC(=O)C2CCN(c3nnc(-n4c(C)ccc4C)s3)CC2)c1,95%
24,Cc1ccc(CNC(=O)c2ccc3c(O)c(S(=O)(=O)c4ccc(Cl)cc4)c(=O)[nH]c3c2)cc1,84%
25,CCOC(=O)c1c(NC(=O)COc2ccccc2F)sc2c1CCCC2,67%

# — PubChem BioAssay AID463173 (ICCB-Longwood Screening Facility, Harvard Medical School, 2010)
